Source: PubChem BioAssay (National Center for Advancing Translational Sciences (NCATS))
Pf growth 48h = inhibits P. falciparum growth in the first generation, 48 h; Potency, µM (highest dose often 28.7 µM), for inactives: at the highest dose activity change, negative = inhibition, hits mostly inhibitors; actives 5.9% (n = 310,000); P. falciparum luciferase growth in erythrocytes, 48 h; AID 504832; also: potency is read from the fitted curve at half-maximal effect; % is scaled to controls: 0 for no effect and ±100 for the full control effect
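Luciferase-expressing P. falciparum in infected erythrocytes (2% hematocrit, 0.1% parasitemia final) in RPMI 1640/0.5% Albumax were exposed to compound for 48 hours at 37 C, 5% CO2; growth read as luminescence.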
Shiga inhibitor = inhibitors of Shiga toxin in Vero cells; Vero cells, Shiga toxin protein synthesis inhibition reporter; inhibition, % at 38.7 µM; actives 9.2% (n = 290,000); AID 2315; in the data active = inhibition mostly above about 28%, no sharp cut-off; inactive = mostly below about 43%; also: 0% is about no effect
CHX counter = affects cycloheximide protein synthesis inhibition readout, counter-screen. cell reporter, cycloheximide protein synthesis inhibition counterscreen. max response, %. actives 12% (n = 300,000). AID 2314; in the data active = max response mostly above about 13%, no sharp cut-off; inactive = mostly below about 14%; also: read at 38.3 µM for the half of the compounds with a filed dose; 0% is about no effect
Pf growth 96h = P. falciparum growth inhibition at 96 hours; P. falciparum luciferase reporter growth, 96 h; Potency, µM (top dose mostly 28.7 µM), for the others: top-dose activity change, negative = inhibition, usual class: inhibitors; actives 6.9% (n = 320,000); AID 504834; also: potency is read from the fitted curve at half-maximal effect; % is scaled to controls: 0 for no effect and ±100 for the full control effect
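Compounds incubated with erythrocytes infected by luciferase-expressing P. falciparum (2% hematocrit, 0.05% parasitemia final) for 96 hours, 37 C in 5% CO2. Growth inhibition scored as decreased luciferase luminescence.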
LASV entry inh = inhibitors of Lassa virus binding or cell entry; Lassa virus pseudotype entry inhibition, cell reporter; Potency, µM (top dose mostly 37.9 µM), for inactives: at the highest dose activity change, negative = inhibition, most hits filed as inhibitors; actives 1.2% (n = 300,000); AID 540256; calls by dose curve; tested in HEK293 cells; also: potency is read from the fitted curve at half-maximal effect; % is scaled to controls: 0 for no effect and ±100 for the full control effect; nearly all actives have a fitted effect of over 50% in size
Marburg entry inh = inhibitors of Marburg virus binding or cell entry. Marburg virus pseudotyped entry inhibition, cell reporter. Potency, µM (series often up to 37.8 µM), for the others: at the highest dose activity change, negative = inhibition, usual class: inhibitors. actives 1.8% (n = 300,000); calls by dose curve; tested in HEK293 cells; also: potency is read from the fitted curve at half-maximal effect; % is scaled to controls: 0 for no effect and ±100 for the full control effect
* = called active by the depositor; ? = inconclusive; . = no result shown; [ ] = remark or other dose. The list is not random: actives were taken first. Their share in the collection is about 19%. Unless noted, calls follow the shape of the dose curve; as a rule, active = well fitted inhibition curve with a large enough effect; inconclusive = small, poorly fitted or top-dose-only effect, or another doubt; inactive = no such curve, though single readings can be large or run the other way.

SMILES | Pf growth 48h | Shiga inhibitor | CHX counter | Pf growth 96h | LASV entry inh | Marburg entry inh
Cc1nn(C)c(C)c1CN(C)S(=O)(=O)c1ccc2ccccc2c1 | 13.1µM* | -4.8 | -3.8 | ? | ? | ?
Cc1cc(NC(=O)Nc2cc(F)ccc2F)no1 | 38.8% | 34.8 | 9.2* | 152.2% | . | .
CCOc1cc2c(cc1OCC)CN(C(=O)c1cccc(S(=O)(=O)N3CCCC3)c1)CC2 | ? | . | . | 10.4µM* | . | .
Cc1csc(SCC(=O)Nc2cccc3nsnc23)n1 | 52.4% | 24.4 | 20.0* | ? | ? | 7.8%
Cc1ccc(S(=O)(=O)NCC(=O)OCc2cc(=O)oc3cc(C)ccc23)cc1 | -8.3% | . | . | 0.5% | . | .
CCCCCCCCSc1nnc(/N=C/N(C)C)s1 | 23.0% | -4.9 | -2.4 | 22.3% | -5.5% | -11.9%[46.1 µM]
CN(C)S(=O)(=O)N1CCC(Oc2cccc(C(=O)NCCC3=CCCCC3)c2)CC1 | ? | 62.6* | 24.5* | 6.7% | ? | ?
O=C(NC(=S)NNC(=O)c1ccccc1O)c1cccnc1 | 6.9% | 51.0* | 13.6 | 30.3% | -15.9% | -7.0%
Cc1ccc(S(=O)(=O)NC(=O)N2CCN(Cc3c(F)cccc3Cl)CC2)cc1 | 13.5% | -3.3 | -1.6 | 4.3% | ? | 6.7%
C/C(=N/O)c1cccc(N2Cc3ccccc3C2)c1 | 13.1µM* | 50.7* | 17.9* | ? | 13.1%[46.1 µM] | ?
COc1cc(/C=C(\C#N)C(=O)Nc2cccc(C(=O)O)c2)ccc1OCc1ccc(C)cc1 | 16.7% | 73.7* | 25.6* | 7.2% | ? | -6.9%[46.1 µM]
CCN(c1ccccc1)S(=O)(=O)c1ccc(Cl)c(C(=O)NCC2CCCO2)c1 (stereo not given) | -1.9% | -6.4 | -0.8 | 7.1% | -20.7% | -0.4%[46.1 µM]
COc1ccccc1CCc1nnc(CCC(=O)NCC[C@@H]2C[C@@H]3C=C[C@H]2C3)o1 | 3.0% | 24.1 | 12.5* | 2.4% | 1.9%[46.1 µM] | 11.6%[46.1 µM]
CC(C(=O)NCC1CCCO1)n1cc([N+](=O)[O-])cn1 (stereo not given) | 1.4% | 2.2 | 0.5 | ? | . | .
COc1cccc(Oc2ccc(C(F)(F)F)cc2NC(=O)c2cccc(F)c2)c1 | ? | -1.3 | -1.9 | ? | -11.8% | ?
CCOC(=O)C1=NN(C(C)=O)C2C(=O)N(CC)C(=O)C12 (stereo not given) | 2.0% | 15.5 | -2.2 | 9.0% | . | .
COc1cc(/C=C2\N=C3CCCCCN3C2=O)ccc1O | 7.9% | 114.2* | 30.3* | . | 16.3% | 17.4%
O=C(c1ccccc1)N1CCN(S(=O)(=O)c2ccccc2)CC1 | ? | -6.1 | -5.1 | 29.6% | . | .
C/C(=N\NC(=O)c1csc(C)c1C)c1ccco1 | 163.3% | 62.3* | 37.2* | 81.2% | -10.9% | ?
CS(=O)(=O)c1nc(-c2ccccc2)cc(-c2ccccc2)c1C#N | ? | -24.7 | 1.7 | 1.65µM* | 14.6µM* | 12.6µM*
COc1ccc(NC(=O)COc2cccnc2[N+](=O)[O-])cc1OC | 21.2% | -3.7 | 10.2 | 0.0% | ? | ?
CC1CCCN(C(=O)COc2ccc3c(c2)OCO3)C1 (stereo not given) | 42.3% | 64.2* | 48.0* | 62.5% | . | .
CCOc1ccc2nc(NC(=O)c3ccco3)sc2c1 | 198.9% | 37.8 | 39.4* | -25.2% | ? | ?
CCn1c(SCC(=O)Nc2cc(OC)ccc2OC)nc2c(c1=O)SCC2 | ? | -18.6 | 4.6 | -18.9% | ? | -8.0%
O=C(NCCCO)C(=O)Nc1ccc2c(c1)N(S(=O)(=O)c1cccs1)CCC2 | -28.1% | . | . | 11.7% | -11.0% | -9.7%
SMILES | Pf growth 48h | Shiga inhibitor | CHX counter | Pf growth 96h | LASV entry inh | Marburg entry inh
Cc1ccc(C(C#N)c2ccc3c(C(F)(F)F)cc(C(F)(F)F)nc3n2)cc1 (stereo not given) | ? | -16.8 | -3.0 | 1.65µM* | ? | -12.0%
Cc1ccc(C(=O)O/N=C(\N)c2nonc2N)cc1 | 83.6% | 50.9* | 46.9* | ? | 18.0% | 0.5%
CCOc1ccc2nc(NC(=O)c3ccoc3C)sc2c1 | -53.3% | 41.6 | 24.1* | -14.5% | ? | ?
N/C(=N\OC(=O)COc1ccccc1)c1ccccn1 | 143.3% | 65.7* | 33.9* | 52.6% | ? | ?
Cc1cc(NC(=O)c2ccc(Cl)cc2)cc(C)c1OCC(=O)N1CCOCC1 | -3.2% | 76.7* | 32.7* | 0.0% | ? | ?
Cc1cccc(NC(=O)Cn2c(=O)n3nc(CCn4nc(C)cc4C)nc3c3ccccc32)c1 | ? | -4.2 | 6.9 | 58.8% | 6.8% | 3.0%
Cc1ccc(NC(=O)CNC(C)c2ccccc2)cc1 (stereo not given) | 33.9% | 49.8* | 29.2* | 27.7% | 16.6%[46.1 µM] | ?
COC(=O)NNC(=O)C(c1ccccc1)c1ccccc1 | . | . | . | . | -10.9% | -0.5%[46.1 µM]
O=C(COC(=O)Cn1cnc2ccccc21)Nc1cc(S(=O)(=O)N2CCOCC2)ccc1Cl | 10.2% | 5.7 | -7.0 | 1.8% | 23.0% | 28.3%[46.1 µM]
CC(C)(C)c1cc(CCC(=O)NN)cc(C(C)(C)C)c1O | ? | -19.0 | 11.9 | -0.3% | ? | -5.4%[46.1 µM]
Cc1ccc(-n2ncc3c(Nc4ccc(Oc5ccccc5)cc4)ncnc32)cc1 | . | . | . | . | 4.4%[46.1 µM] | .
Cc1oc2ccc(O)c(CN(C)C)c2c1C(=O)c1ccccc1 | -3.6% | 6.8 | 0.6 | -10.9% | ? | 11.2µM*
COCCN(C(=O)Nc1ccccc1)C(C)c1cccnc1 (stereo not given) | . | -1.0 | 5.9 | 5.22µM* | . | .
CCOC(=O)CNC(=S)N(Cc1cccs1)C1CCCC1 | ? | -6.1 | -2.4 | 0.0% | 2.4% | ?
N#Cc1cc(-c2cccc(Cl)c2)c[nH]c1=O | 9.2% | 12.5 | 0.2 | 21.1% | -4.4% | -4.1%
Cc1cccc(C)c1NC(=O)CS(=O)CC(=O)NCCCc1ccccc1 (stereo not given) | ? | -9.8 | -6.0 | -2.9% | 2.1% | 10.2%
COC(=O)c1ccnc(SCC(=O)c2ccccc2)c1 | 43.0% | 79.3* | 42.5* | 46.5% | 3.0% | ?
N/C(=N/O)c1nc(N2CCCC2)nc(N(c2ccccc2)c2ccccc2)n1 | ? | -9.9 | -1.9 | ? | ? | ?
COc1ccc(C(=O)COc2ccc(C(C)=O)cc2OC)cc1OC | . | . | . | . | 1.3% | -2.1%
